Screening results (PubChem BioAssay)
NADH coupling: inhibitors of PK/LDH coupling enzymes, profiling panel, artefact control, biochemical, MLSMR library. hit rate 0.02% among 65,000. IC50, µM (series often up to 10 µM), for inactives: at the highest dose inhibition. AID 774, 2007. coupled PK/LDH NADH assays, four targets;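 active means single-dose screening hits from any of four coupled enzyme assays that gave an IC50 when retested across doses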;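 further: the DPM-DC format reads NADH fluorescence rather than 340 nm absorbance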
PMK inhibit: S. pneumoniae PMK inhibitors, primary screen, biochemical, mevalonate pathway, pilot trial included | inhibition, % at 10 µM | purified PMK, PK/LDH-coupled NADH absorbance 340 nm | AID 539, 2006 | hit rate 0.49% among 65,000 | phosphomevalonate kinase (Streptococcus pneumoniae D39);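 active means top-ranked compounds by inhibition in the single 10 µM screen, taking a fixed number of the strongest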;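 further: 0% = full reaction with DMSO carrier and 100% = background rate without enzyme reaction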
MK inhibit: S. pneumoniae MK inhibitors, primary screen, biochemical, PK/LDH-coupled NADH absorbance; mevalonate kinase [Streptococcus pneumoniae D39]; purified MK, PK/LDH-coupled NADH absorbance 340 nm; inhibition, % at 10 µM; hit rate 0.48% among 65,000; AID 555, 2006;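 active means ranked among the strongest by inhibition in the single 10 µM screen, a fixed top-ranked set picked for dose follow-up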
A340 absorber: compound light absorbance at 340 nm, profiling panel, artefact control, biochemical, MLSMR library, data from PS, PMK, MK assays | compound absorbance at 340 nm, fold over control | 65,000 tested, under 10 active | fold change at 10 µM;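 active means at 10 µM dose, initial 340 nm absorbance at least 2 fold that of control wells; inactive means change under 2 fold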;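 further: initial absorbance extrapolated from kinetic A340 decline of NADH oxidation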
Autofluor 339: intrinsic fluorescence of library compounds, ex339/em460 – biochemical, MLSMR library, data from DPM-DC assay, artefact control, profiling panel. AID 709, 2007. fluorescence fold increase at 10 µM. hit rate 5.5% among 65,000. compound autofluorescence, ex339/em460 nm, NADH buffer; active compounds read high; 1 = no-compound wells, NADH background;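 active means at 10 µM, mean starting fluorescence two-fold or more over control wells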;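 further: signal is the first read of a kinetic run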
DPM-DC inhibit: S. pneumoniae DPM-DC inhibitors, primary screen, biochemical, PK/LDH-coupled NADH fluorescence | AID 556, 2006 | calls only at 10 µM | diphosphomevalonate decarboxylase (Streptococcus pneumoniae D39) | purified DPM-DC | hit rate 0.49% among 65,000;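 active means the 320 compounds with the highest percent inhibition in the single-dose primary screen, excluding strongly autofluorescent ones, cut at about 32% in these data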;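 further: kinetic rate of NADH fluorescence loss reporting ADP formed by the decarboxylase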
The depositor's hits bear a star; i = inactive; nt = no result shown; + = active, no number; [ ] = another dose, or the depositor's remark. Only some compounds are listed: those with a hit (about 6.3% of all), similar ones and a draw of the others.

SMILES	NADH coupling	PMK inhibit	MK inhibit	A340 absorber	Autofluor 339	DPM-DC inhibit
Cc1ccc(S(=O)(=O)N2CCOCC2)cc1C(=O)NCc1ccco1	6%	12	3	0.99	1	i
Cc1ccccc1Cn1cc(NC(=O)c2noc3c2CC(C(C)(C)C)CC3)cn1 (configuration not stated)	2.6µM*	20	5	0.99	1.7	i
O=C(CN1CCN(Cc2ccc(Cl)cc2)C1=O)NCCN1CCCC1	6%	9	9	1.1	1.1	i
CCc1cc(=O)oc2c(CN3CCN(C)CC3)c(O)c(Cl)cc12	1%	3	0	1	2.5*	nt
Cc1noc(C)c1COC(=O)CCCc1nc2ccccc2s1	5%	9	2	1	1.1	i
Cc1cc(SCc2ccccc2)nc(=O)[nH]1	3%	0	10	1	1.1	i
CC(C)CC(=O)Nc1ccccc1-c1nnn(CC(=O)N2CCOCC2)n1	2%	9	9	0.99	1	i
CC(C)N=c1cc2n(-c3ccc(Cl)cc3)c3ccccc3nc-2cc1Nc1ccc(Cl)cc1	16%	10	5	0.98	0.53	+
COc1ccc(-c2cc(C(F)(F)F)nc(SCCC(=O)N3CCOCC3)n2)cc1	9%	14	12	1	2*	i
COc1nc(-c2ccccc2)ccc1-c1noc(-c2ccco2)n1	7%	3	5	1.1	1.9	i
CCc1nc(N2CCN(C(=O)c3ccccc3)CC2)c(C#N)c2c1COC(C)(C)C2	2%	1	3	1.1	2.3*	nt
CCOC(=O)c1ccc2ncc(C(=O)OCC)c(NCc3ccco3)c2c1	12%	10	13	1.1	3.8*	nt
N#Cc1ccccc1Cn1c(=O)n(Cc2ccc(C(=O)NCc3ccco3)cc2)c(=O)c2ccccc21	1%	7	0	0.99	1.1	i
NC(=O)C1CC(=O)N(Cc2ccc3c(c2)OCO3)C(=Nc2ccccc2)S1 (configuration not stated)	6%	18	0	1.1	1.1	i
COc1cc(C2C(C#N)=C(C)NC3=C2C(=O)CC(C)(C)C3)cc(OC)c1O (configuration not stated)	12%	0	1	1.1	1.1	+
N#Cc1nc(-c2ccc(OCc3ccccc3)cc2)oc1NCc1ccco1	7%	10	12	1.1	2.4*	i
COc1ccccc1N/C(N)=N/c1nc(CSc2ccc(C)cc2)cc(=O)[nH]1	8%	12	11	1	1.1	i
CC(C)(O)P(C)(=O)c1ccccc1 (configuration not stated)	23%	14	7	0.99	0.5	+
Cc1noc(C(=O)N2CCN(c3ccc(F)cc3)CC2)c1Cl	3%	4	5	1.1	1.1	i
COC(=O)Cc1c(C)c2c(O)cc(C)cc2oc1=O	7%	0	13	1.1	2.1*	nt
COc1ccc(-c2cn3cccnc3n2)cc1NC(=O)c1ccc(Br)o1	8%	14	1	1.1	5.3*	nt
Cn1cnnc1SCC(=O)n1c2ccccc2c2ccccc21	36%	42*	67*	1	1.1	i
Cc1cccc(NC(=O)c2sc3nc(-c4ccc(F)cc4)cn3c2C)n1	11%	14	8	1.1	4.5*	nt
CC1(C)CC(=O)C2=C(C1)NC(Nc1nc3ccccc3o1)=NC21CCCCC1	4%	1	3	1.1	2.4*	i
O=C(NCc1ccco1)c1cc(-c2ccccc2)c(N2CCOCC2)s1	5%	13	1	1	1.1	i
SMILES	NADH coupling	PMK inhibit	MK inhibit	A340 absorber	Autofluor 339	DPM-DC inhibit
Cc1cccc(-c2c3c(=O)n(C)c(=O)n(C)c3cn2-c2ccccc2O)c1	10%	0	11	1	2.6*	i
O=C(Nc1ccc(-n2nncc2-c2ccco2)cc1)c1cc2ccccc2oc1=O	4%	11	0	1.1	1.1	i
COc1cccc(C(=O)N2CCN(Cc3ccc4c(c3)OCO4)CC2)c1OC	3%	0	8	1	1.1	i
Clc1cccc(-c2ccc(/C=N/n3cnnc3)o2)c1	3716µM*	0	7	1.3	1.2	+
N#Cc1c(F)cccc1N1CCOCC1	6%	0	11	1	3.1*	i
CC(C)c1nc(N2CCOCC2)c(C#N)c2c1CCCC2	6%	1	10	1	2.1*	nt
COc1ccc(S(=O)(=O)N(Cc2cc3ccc(OC)cc3[nH]c2=O)CC2COCCO2)cc1 (configuration not stated)	11%	5	2	1.1	2.3*	i
CC(=O)Nc1ccc2nc(-c3cccnc3)[nH]c2c1	4%	0	8	1.1	1.3	i
CN(c1ccc(F)cc1)S(=O)(=O)c1ccc2[nH]cc(C(=O)O)c(=O)c2c1	3%	9	0	1	1.3	i
O=C1CSC(=Nc2cc(Cl)ccc2Cl)N1	6%	4	13	1.1	1	i
COc1ccc(NC(=O)Nc2ccccc2C(=O)N2CCCC2)cc1	5%	2	7	1.1	1.1	i
N#Cc1nc(-c2ccccc2F)oc1NCCc1ccccn1	4%	0	8	1.1	2.3*	nt
CC(=O)Nc1c(O)n(C)c2ccccc12	8%	+	11	0.98	0.99	i
CCOC(=O)c1oc2ccccc2c1NC(=O)c1ccccc1OC	6%	13	5	1	1.5	i
COc1ccc(C(=O)CSc2nnc(CNC(=O)c3ccc(OC)cc3)n2C)cc1	1%	0	4	1.1	1.1	i
CC(N)C12CC3CC(C1)CC(C(C)N)(C3)C2 (configuration not stated)	4%	18	12	0.98	1	i
Cc1nnc2sc(-c3ccc(NC(=O)CSc4ccc(Cl)cc4)cc3)nn12	4%	5	4	1.1	1.6	i
CCOc1cc(S(=O)(=O)N2CCC(Cc3ccccc3)CC2)c(OCC)cc1-n1cnnn1	2%	2	0	1	1.4	i
CCOC(=O)c1c(NC(=O)c2cccs2)sc2c1CCCC2	17%	19	14	1.1	2.3*	nt
CCCOC(=O)c1ccc(OCC(O)Cn2c(C)nc3ccccc32)cc1 (configuration not stated)	2%	2	5	1	1	i
Cn1c(C(=O)NCCCN2CCN(c3ccc(F)cc3)CC2)cc2c(=O)n(C)c3ccccc3c21	2%	9	7	0.99	1.1	i
CN1CCN(C(=O)Nc2cccc3ccccc23)CC1	1%	0	1	1	2.1*	nt
